# Measured values published in PubChem BioAssay.
# Several values for one entry are separate records, joined by “and”; a condition that tells them apart may be missing. Equal entries are not always repeated. Activity calls are given as the source filed them. Rule as the data show it, unless noted: active = inhibition above about 80%; inactive = the rest.
# Experiments:
# [1] = liver-stage malaria parasite growth inhibition, primary screen, cell-based, HepG2, luciferase luminescence, HepG2 viability (AID 624349; in the data active = parasite load remaining mostly below about 12%, no sharp cut-off; inactive = mostly above about 10%;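 also: 100% = mean of DMSO negative control wells on the same plate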); conditions: P. berghei liver stage in HepG2, luciferase luminescence, concentration not given here; parasite load remaining: stronger effect = lower value; viability: measured here: HepG2 viability without parasites
# [2] = system: Aerobactin synthetase IucA (Klebsiella pneumoniae); experiment: IucA aerobactin synthetase inhibitors, biochemical, Tocris library, absorbance (AID 1345561; call rule not given here;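 also: 100% = enzyme without compound and 0% = no enzyme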); conditions: purified IucA enzyme assay, absorbance (OD) read-out; stronger effect = lower value;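 tested at 8 µM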
# [3] = sensitizers of A549 cells to miR-34 induction, primary screen, imaging, A549 dox-inducible miR-34, nuclei and caspase counts (AID 1347080;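 active = compounds whose cell count with miR-34 switched on is under 0.7 times the count with it off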); conditions: A549 miR-34 inducible, Hoechst nuclei count, 48 h
# [4] = survival rescue of mitochondrial mutant cells in low glucose, primary screen, MELAS cybrids, Rieske KO mouse fibroblasts, CellTiter-Glo (AID 1508586;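 active = mean z-score across replicates of 1.96 or higher in either the MELAS or the Rieske mutant cell line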;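 also: z relative to plate mean and SD of compound and empty wells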)
# [5] = viability rescue of complex I mutant cybrids, primary screen, cell-based, galactose medium, ATP luminescence (AID 1645843;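 active = z-score of at least 1.8 in each of two replicates, scored against plate mean and spread of sample wells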;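 also: positive z means more ATP and so rescue of galactose-driven cybrid death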); conditions: complex I mutant cybrid cells, 72 h, stronger effect = higher value
# [6] = LFS_MB_P medulloblastoma growth inhibition, cell-based, chromothripsis tumors, cisplatin or BGB combos (AID 1671449); conditions: LFS_MB_P medulloblastoma cells;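 also: cells exposed for 96 hours; 0% = vehicle DMSO and 100% = killing by high DMSO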
# [7] = HDN33 neuroblastoma growth inhibition, cell-based, chromothripsis tumors, cisplatin or BGB combos (AID 1671450); conditions: HDN33 neuroblastoma cells, stronger effect = higher value;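 also: cells exposed to compound for four days; 0% = vehicle DMSO and 100% = cell killing by high DMSO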
# [8] = ICB984 medulloblastoma cell growth inhibition, synergistic combos for chromothripsis tumors, cisplatin or BGB combos (AID 1671451; call rule not given here;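 also: cells exposed for 96 hours before readout; 0% = vehicle DMSO and 100% = killing by high DMSO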); conditions: ICB984 medulloblastoma cells, drug combinations, stronger effect = higher value
# [9] = LFS_MB_1R medulloblastoma cell growth inhibition, synergistic combos for chromothripsis tumors, cisplatin or BGB combos (AID 1671452); conditions: LFS_MB_1R medulloblastoma cells, stronger effect = higher value;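 also: cells exposed for 96 hours before readout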
# [10] = HTB85 osteosarcoma cell growth inhibition, synergistic combos for chromothripsis tumors, BGB or cisplatin IC20 combos (AID 1671453); conditions: HTB85 osteosarcoma cells, drug combinations, stronger effect = higher value;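 also: cells exposed for 96 hours before readout; 0% = vehicle DMSO and 100% = high DMSO killing control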
# [11] = CRL2098 osteosarcoma cell growth inhibition, synergistic combos for chromothripsis tumors, BGB or cisplatin IC20 combos (AID 1671454); conditions: CRL2098 osteosarcoma cells, drug combinations, stronger effect = higher value;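 also: cells exposed for 96 h before readout; 0% = vehicle DMSO and 100% = killing by high DMSO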
# [12] = HD-MB03 medulloblastoma cell growth inhibition, synergistic combos for chromothripsis tumors, BGB or cisplatin IC20 combos (AID 1671455; in the data active = inhibition above about 83%;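 also: 0% = vehicle DMSO and 100% = high DMSO as cytotoxic control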); conditions: HD-MB03 medulloblastoma cells, stronger effect = higher value
# [13] = UWB1.289 ovarian carcinoma cell growth inhibition, synergistic combos for chromothripsis tumors, BGB or cisplatin combos (AID 1671456); conditions: UWB1.289 ovarian carcinoma cells, stronger effect = higher value;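 also: cells exposed to compound for four days; 0% = vehicle DMSO and 100% = killing by high DMSO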
# [14] = LFS_MB_2R medulloblastoma cell growth inhibition, synergistic combos for chromothripsis tumors, cisplatin combos (AID 1671457); conditions: LFS_MB_2R medulloblastoma cells, stronger effect = higher value;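 also: cells exposed to compound for four days before readout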
# [15] = MDA-MB-436 breast carcinoma cell growth inhibition, synergistic combos for chromothripsis tumors, BGB or cisplatin combos (AID 1671458; call rule not given here;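 also: cells exposed for 96 hours; 0% = vehicle DMSO and 100% = killing by high DMSO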); conditions: MDA-MB-436 breast carcinoma growth inhibition, drug combinations, stronger effect = higher value
# [16] = UWB1.289_BRCA1 ovarian cancer growth, cell-based, BGB or cisplatin combinations (AID 1671459); conditions: UWB1.289 BRCA1 ovarian carcinoma, drug combinations, stronger effect = higher value
# [17] = human astrocyte viability loss, single and combined drugs, cytotoxicity control for chromothriptic childhood tumor combination screen, cell-based, BGB or cisplatin IC20 combos (AID 1671460); conditions: Human astrocytes, drug combinations, stronger effect = higher value;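 also: cells exposed to compounds for 96 hours before viability readout; 0% = vehicle and 100% = killing control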
# [18] = growth inhibition of BT084 medulloblastoma cells, cell-based, ICGC_MB145, cisplatin and BGB IC40 combos (AID 1671461); conditions: drug combinations, stronger effect = higher value;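 also: cells exposed to drugs for 96 hours; 0% = vehicle DMSO and 100% = high DMSO full killing control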
# [19] = growth inhibition of RCMB18 medulloblastoma cells, cell-based, cisplatin and BGB IC40 combos (AID 1671462); conditions: stronger effect = higher value;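 also: cells exposed to compound for four days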
# [20] = growth inhibition of CRL1545 osteosarcoma cells, cell-based, cisplatin and BGB IC20 combos (AID 1671464); conditions: stronger effect = higher value;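 also: cells exposed to compound for 96 hours before readout; 0% = vehicle DMSO and 100% = high DMSO killing control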
# [21] = measured here: combination with BGB IC40, at 0.05 µM
# [22] = measured here: with BGB IC20 combination, at 0.5 µM
# [23] = measured here: with cisplatin IC20 combination, at 0.5 µM
# [24] = measured here: combination with cisplatin, at 0.5 µM
# [25] = measured here: combination with cisplatin, at 5 µM
compound,measurement,setting,value
O=C(NC(NC(=S)Nc1ccc(F)c([N+](=O)[O-])c1)C(Cl)(Cl)Cl)C(c1ccccc1)c1ccccc1 (stereo not drawn),parasite load remaining,[1],37.9% (inactive)
same,viability,[1],150%
same,remaining activity,[2],80.1% (inactive)
same,fold change,"[3]; stronger effect = lower value, cell number ratio, induced over uninduced",0.886 (inactive) and 0.916 (inactive)
same,fold change,[3]; measured here: relative caspase fold change +Dox/-Dox,0.378 and 1.21
same,cell count,"[3]; measured here: total cells with miR-34 induction, stronger effect = lower value",1760 and 1260
same,cell count,[3]; measured here: total cells without miR-34 induction,1990 and 1380
same,z-score,"[4]; MELAS cybrid survival, CellTiter-Glo 48 h, stronger effect = higher value",-0.482 (inactive)
same,z-score,"[4]; Rieske KO mouse fibroblast survival, CellTiter-Glo 72 h",-0.549
same,z-score,[5],-0.7 (inactive)
same,inhibition,"[6]; at 0.5 µM, stronger effect = higher value",-14.4% (inactive) and -15.8% (inactive)
same,inhibition,"[6]; measured here: combination with BGB IC20, at 0.005 µM",-15.1% and -22%
same,inhibition,"[6]; measured here: combination with BGB IC40, at 0.005 µM",-12.9% and -23.4%
same,inhibition,[6]; [21],-2.89% and -34.1%
same,inhibition,"[6]; measured here: combination with cisplatin, at 0.5 µM, stronger effect = higher value",-21.5% and -41.9%
same,inhibition,"[6]; measured here: combination with cisplatin, at 5 µM, stronger effect = higher value",-21.2% and -42.7%
same,inhibition,"[7]; BGB combo, at 5 µM",-9.61% and -16%
same,inhibition,[7]; at 0.5 µM,-0.93% (inactive) and -12% (inactive)
same,inhibition,"[7]; cisplatin combo, at 5 µM",-12.1% and -4.83%
same,inhibition,[7]; [22],-8.76% and -21.5%
same,inhibition,[7]; [23],2.56% and -5.96%
same,inhibition,"[7]; single agent, at 5 µM",4.16% and -9.08%
same,inhibition,"[8]; BGB IC20 combo, at 0.005 µM",7.62% and 15.2%
same,inhibition,"[8]; BGB IC40 combo, at 0.005 µM",-20.7% and 11.9%
same,inhibition,"[8]; BGB IC40 combo, at 0.05 µM",35.5% and -11.2%
same,inhibition,[8]; at 0.5 µM,-22.3% (inactive) and -17.8% (inactive)
same,inhibition,"[8]; cisplatin combo, at 0.05 µM",33.7% and -15.2%
same,inhibition,"[8]; cisplatin combo, at 0.5 µM",-13.4% and -3.51%
same,inhibition,"[8]; cisplatin combo, at 5 µM",-12.5% and -33.8%
same,inhibition,"[8]; measured here: 5 uM single agent, at 5 µM",-8.95% and -2.73%
same,inhibition,[9]; at 0.5 µM,4.09% (inactive) and -12.4% (inactive)
same,inhibition,[9]; [21],-23.4% and -14.6%
same,inhibition,[9]; [24],-13.7% and -10.4%
same,inhibition,[9]; [25],30.6% and -30.6%
same,inhibition,[10]; at 0.5 µM,8.95% (inactive) and 0.41% (inactive)
same,inhibition,"[10]; measured here: with BGB IC20, at 0.5 µM",16.1% and 0.127%
same,inhibition,"[10]; measured here: with BGB IC20, at 5 µM",2.8% and -10.9%
same,inhibition,"[10]; measured here: with cisplatin IC20, at 0.5 µM",1.41% and -9.26%
same,inhibition,"[10]; measured here: with cisplatin IC20, at 5 µM",2.01% and -34.1%
same,inhibition,"[10]; single agent, at 5 µM",-3.27% and 7.66%
same,inhibition,[11]; at 0.5 µM,-40.5% (inactive) and -32.4% (inactive)
same,inhibition,"[11]; measured here: combination with BGB at IC20, at 0.5 µM",-40.4% and -25.9%
same,inhibition,"[11]; measured here: combination with cisplatin at IC20, at 0.5 µM",-32.4% and -44.5%
same,inhibition,[12]; at 0.5 µM,-6.28% (inactive) and -0.79% (inactive)
same,inhibition,"[12]; measured here: combo with BGB at IC20, at 0.5 µM",-4.65% and -5.29%
same,inhibition,"[12]; measured here: combo with cisplatin at IC20, at 0.5 µM",-1.73% and -0.093%
same,inhibition,[13]; at 0.5 µM,1.14% (inactive) and 7.56% (inactive)
same,inhibition,"[13]; measured here: inhibition with BGB combination, at 0.05 µM",-13.3% and -2.68%
same,inhibition,"[13]; measured here: inhibition with cisplatin combination, at 0.05 µM",-5.95% and 6.61%
same,inhibition,[14]; at 0.5 µM,-3.23% (inactive) and -7.87% (inactive)
same,inhibition,[14]; [24],-13.3% and -8.76%
same,inhibition,[14]; [25],-66.9% and -2.51%
same,inhibition,[15]; at 0.5 µM,-16.1% (inactive) and -3% (inactive)
same,inhibition,"[15]; measured here: BGB combination, at 0.5 µM",-8.94% and -6.88%
same,inhibition,"[15]; measured here: BGB combination, at 5 µM",-14.6% and -14.8%
same,inhibition,"[15]; measured here: cisplatin combination, at 0.5 µM",-23.9% and -0.178%
same,inhibition,"[15]; measured here: cisplatin combination, at 5 µM",-32.1% and -10.9%
same,inhibition,"[16]; BGB combination, concentration series, at 5 µM",0.384% and 38.2%
same,inhibition,[16]; at 0.5 µM,2.79% (inactive) and 5.22% (inactive)
same,inhibition,"[16]; cisplatin combination, concentration series, at 5 µM",64.5% and 45%
same,inhibition,[17]; at 0.5 µM,6.11% (inactive) and 4.43% (inactive)
same,inhibition,"[17]; measured here: combo with BGB IC20, at 0.5 µM",7.77% and 5.34%
same,inhibition,"[17]; measured here: combo with cisplatin IC20, at 0.5 µM",14.5% and -0.76%
same,inhibition,[18]; at 0.5 µM,-8.03% (inactive) and 6.1% (inactive)
same,inhibition,"[18]; cisplatin combination, at 0.5 µM",5.04% and -12.2%
same,inhibition,"[18]; cisplatin combination, at 5 µM",12.2% and 15.1%
same,inhibition,"[18]; measured here: BGB IC40 combination 0.05 uM, at 0.05 µM",8.16% and -30.4%
same,inhibition,"[18]; single agent, at 5 µM",13.4% and 28.8%
same,inhibition,[19]; at 0.5 µM,-8.16% (inactive) and -14.2% (inactive)
same,inhibition,"[19]; cisplatin combo, at 5 µM",-16.1% and 2.1%
same,inhibition,"[19]; measured here: BGB IC40 combination, at 0.05 µM",-2.84% and -11.5%
same,inhibition,[19]; [24],8.34% and 10.3%
same,inhibition,"[19]; single agent, at 5 µM",-30.9% and -16.7%
same,inhibition,[20]; at 0.5 µM,6.4% (inactive) and -19.7% (inactive)
same,inhibition,[20]; [22],25.3% and -10.2%
same,inhibition,[20]; [23],-5.35% and -26.5%
same,inhibition,"[20]; single agent, at 0.05 µM",5.52% and 12.5%
same,inhibition,"[20]; single agent, at 5 µM",4.21% and -26.5%
